# BaF3 tox: counter-screen for JAK2V617F inhibitors: parental Ba/F3 viability inhibitors; CellTiter-Glo ATP luminescence; inhibition, % at 5.6 µM; 220,000 tested, 1.1% active; AID 1486;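 active = inhibition above a per-campaign cutoff, the mean inhibition of all tested compounds plus 3 SD, cut at about 27% in these data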
# APP transl inh: APP translation inhibition; SH-SY5Y APP 5'UTR-luciferase reporter, luminescence; inhibition, % at 2 µM; 190,000 tested, 0.82% active; AID 1285;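 active = inhibition above a set limit, derived from the sample mean plus 3 SD, cut at about 45% in these data; inconclusive = one replicate passes the limit while the other fails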
# IEC-6 tox: kills IEC-6 intestinal cells in KLF5 counter-screen. IEC-6 cytotoxicity, luminescence viability. inhibition, % at 5 µM. 290,000 tested, 0.78% active; in the data active = inhibition above about 22%
# KLF5 inhibitor: suppresses KLF5 promoter-driven expression; AID 1700; inhibition, % at 5 µM; DLD-1 KLF5 promoter-luciferase reporter, luminescence; 290,000 tested, 0.23% active;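 active = inhibition above a per-plate limit of that plate's mean compound inhibition plus 3 SD, cut at about 60% in these data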;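 note: higher means less KLF5 promoter-driven luciferase light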
# Ba/F3 V617F tox: loss of viability in JAK2V617F-driven Ba/F3 cells; Ba/F3 EpoR-JAK2V617F viability, ATP luminescence; AID 1446; 220,000 tested, 1.1% active; inhibition, % at 5.6 µM;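 active = inhibition above the campaign mean plus 3 SD over all tested compounds, cut at about 24% in these data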;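 note: cytokine-independent growth of Ba/F3 cells driven by EpoR plus mutant JAK2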
# aSyn UTR inh: 5' untranslated region of α-synuclein, MLPCN primary screen; alpha-synuclein 5'UTR reporter, inhibitor activity; AID 1813; inhibition, % (tested at 7.5 µM); 300,000 tested, 0.82% active; in the data active = inhibition above about 60%; inconclusive = no clear call, values can overlap the other calls;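 note: H4 neuroglioblastoma cells stably carrying SNCA 5'UTR luciferase fusion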
# A number is an active result; - = inactive; ? = inconclusive; . = not tested or not shown. Sampled rows, rich in hits. Any-hit rate of the full collection: about 2.2%.
SMILES,BaF3 tox,APP transl inh,IEC-6 tox,KLF5 inhibitor,Ba/F3 V617F tox,aSyn UTR inh
CC1CC(C)CN(CCCNS(=O)(=O)c2cc(Br)cc3c2N(C(=O)C2CC2)CC3)C1 (configuration not stated),.,.,-,-,.,-
CCCN1CCC(=NNc2ccc(S(=O)(=O)N3CCOCC3)cc2[N+](=O)[O-])CC1,-,88,-,-,-,64
COc1ccc(C2C(C#N)=C(C)NC3=C2C(=O)c2ccccc23)cc1 (configuration not stated),-,-,-,-,-,-
Cc1ccc(C(=O)N2C(=O)C(c3ccccc3)Oc3ccccc32)cc1 (configuration not stated),-,.,-,-,-,93
Cc1ccc(NC(=O)CNCc2cccs2)c(Br)c1,.,.,-,-,.,-
COc1ccc(/C=N/Nc2nc3ccccc3[nH]2)cc1OC,-,-,-,-,-,-
CCOc1ccc(CCNC(=O)C2CCN(S(=O)(=O)N3CCC(C)CC3)CC2)cc1OCC,-,-,-,-,-,-
O=C(C1CCCO1)N1CCN(C(=S)Nc2cc(F)cc(F)c2)CC1 (configuration not stated),.,.,-,-,.,-
CC1(C)CC(=O)C(CC2=C(O)CC(C)(C)CC2=O)C(=O)C1,-,53,-,-,-,-
C[C@H](NC(=O)COc1ccc(Cl)cc1)C(=O)N1CCC2(CC1)NCCc1[nH]cnc12,.,.,-,-,.,-
CCN(CC)c1ccc(/C=C2/SC(=O)N(C(C)C)C2=O)o1,-,92.0,-,-,-,-
C=CCn1c(O)c(N=NC(=S)Nc2ccccc2F)c2ccccc21,-,-,-,-,-,67
COc1ccc2nc(N=Nc3c(O)ccc4ccccc34)sc2c1,-,69,-,-,-,-
O=C1C(=O)N(c2nccs2)C(c2ccccc2F)/C1=C(\O)c1ccc2c(c1)OCCO2 (configuration not stated),.,.,-,-,.,-
Cc1cc2c(cc1S(=O)(=O)NC1CCCCC1C)OCC(=O)N2 (configuration not stated),.,.,-,-,.,-
CN=c1scc(-c2ccccc2Br)n1/N=C/c1ccc[nH]1,-,-,-,-,-,64
CCOC(=O)C1CCCN(S(=O)(=O)c2cc(Br)cc3c2N(C(=O)CC)CC3)C1 (configuration not stated),.,.,-,-,.,-
Cc1onc(-c2c(F)cccc2Cl)c1C(=O)NC(=S)NC1CCS(=O)(=O)C1 (configuration not stated),-,-,-,-,-,-
CCCCNS(=O)(=O)c1ccc(S(=O)(=O)NCc2ccncc2)cc1,39,-,-,-,33,-
CCOc1ccc(-n2c(-c3ccccc3)c[n+]3c2CCCCC3)cc1,70,-,-,-,89,-
O=C(O)CSc1ncnc2sc3c(c12)CCCC3,90,-,-,-,-,-
CN1/C(=C\C(=S)Nc2ccccc2)C(C)(C)c2ccccc21,46,-,-,-,43,-
CCC(C)N(C(=O)CSc1nc2ccc(OC)cc2[nH]1)C1CCS(=O)(=O)C1 (configuration not stated),.,.,.,.,.,-
CC(C)c1ccc(/C=N/Nc2cc(N3CCOCC3)nc(N3CCOCC3)n2)cc1,-,-,-,-,-,.
COc1ccc(C(=O)c2cc([N+](=O)[O-])ccc2N2CCCC2)cc1,-,61.1,-,-,-,-
SMILES,BaF3 tox,APP transl inh,IEC-6 tox,KLF5 inhibitor,Ba/F3 V617F tox,aSyn UTR inh
Cc1ccc(NS(=O)(=O)c2ccc(C(=O)N3CCN(c4ncccn4)CC3)cc2)cc1,27.9,-,-,-,-,-
CC(C)CNS(=O)(=O)c1ccc(S(=O)(=O)N2CCN(C3CCCC3)CC2)cc1,.,.,-,-,.,-
COc1ccc(N(CC(=O)NC2CCCC2)C(=O)c2ccc(C)s2)c(OC)c1,.,.,-,-,.,-
O=C(NCc1cccnc1)c1ccc(NS(=O)(=O)c2ccc(F)cc2)cc1,.,.,-,-,.,-
CCCCOc1ncnc2c1[nH]c1ccccc12,35,-,-,-,-,-
CCCN(CCC)CCNC(=O)c1cc2c(-c3ccccc3F)nn(C)c2s1,.,.,-,-,.,-
COc1cc(C2C(C#N)=C(N)Oc3cc(N(C)C)ccc32)cc2c1OCO2 (configuration not stated),-,97,-,-,-,-
Cc1cc(C)cc(Cn2ncc(Cl)c(Cl)c2=O)c1,-,58,-,-,-,-
Cc1cc(C(=O)CN2C(=O)c3ccccc3S2(=O)=O)c(C)n1-c1ccccc1,-,-,-,-,-,120
COC1=C(Nc2ccc(OC)cc2)C(=O)c2ccccc2C1=O,-,-,-,-,-,-
CC(=O)OC(CC(=O)O)C[N+](C)(C)C (configuration not stated),-,-,-,-,-,68
COc1ccc(COc2cc(-c3cccc(OC)c3)nc3ccc(NC(=O)C(C)C)cc23)cc1,70,-,-,-,61,-
C(=N\Nc1nncc2ccccc12)/c1ccccn1,.,.,-,-,.,98
O=C(C1CC1)N1CCC(c2nc(-c3ccc(S(=O)(=O)NCC4CCCO4)cc3)no2)CC1 (configuration not stated),35,-,-,-,-,-
O=C(CCl)N(c1ccccc1)C1CCCCC1,-,-,-,-,-,110
COc1cccc(NC(=O)CC(=O)c2ccccc2)c1,.,.,-,-,.,-
COc1ccc2c(c1)c(CC(=O)Nc1nnc(C3CC3)s1)c(C)n2C(=O)c1ccc(Cl)cc1,38,.,-,-,-,-
CCn1c(=NC(=O)c2ccc(S(=O)(=O)N3CCOCC3)cc2)sc2cccc(OC)c21,42,-,-,-,35,-
Cc1cccc(Cc2cnc(NC(=O)C3=NCCN3)s2)c1,-,-,-,-,-,-
O=C1c2cccc3c([N+](=O)[O-])ccc(c23)C(=O)N1c1ccc(Cl)cn1,-,78,-,-,-,-
NC(=O)c1ccc(N2CCN(S(=O)(=O)c3ccccc3)CC2)c([N+](=O)[O-])c1,38.0,-,-,-,35.6,-
COc1ccc(Cn2c(-c3ccc(C)cc3)c[n+]3ccccc23)cc1,70.7,-,-,-,90.0,-
O=C(COC(=O)c1ccccc1-n1cnnn1)c1ccc(F)cc1,.,.,.,.,.,-
COc1ccc(C2=NCN(c3ccc(C)cc3)C(=S)N2)cc1,-,-,-,-,-,-
C=CCn1c(Cc2cccs2)nnc1SCC(=O)Nc1ccc(C(=O)OCC)cc1,-,47,-,-,-,-
SMILES,BaF3 tox,APP transl inh,IEC-6 tox,KLF5 inhibitor,Ba/F3 V617F tox,aSyn UTR inh
COC(=O)CCS(=O)(=O)c1nc(-c2ccccc2)cc(C(F)(F)F)n1,-,-,-,-,-,-
CCCc1nc(C)cc(N2CCN(c3ccccc3)CC2)n1,.,.,-,-,.,-
Cc1cccc(N2CCN(C(=O)C3CCC(=O)N(C4CC4)C3)CC2)c1C (configuration not stated),.,.,-,-,.,-
CC(C)c1ccc(CNn2cnnc2)cc1,.,.,-,-,.,-
Cn1nnnc1Sc1ncnc2scc(-c3ccccc3)c12,-,-,-,-,-,-
Nc1nc(Cl)nc2c1ncn2C1CC(O)C(CO)O1 (configuration not stated),.,.,.,.,.,87.1
Cc1[nH]c2ccccc2c1C(C[N+](=O)[O-])c1ccco1 (configuration not stated),-,-,-,-,-,-
CC1CCCN(C(=O)c2cc3ccccc3cc2O)C1 (configuration not stated),.,.,-,-,.,-

# Compound activity from PubChem.
